Inconclusive results are not listed. Calls of active or inactive are those of the source.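 How the source made its calls, unless noted: active means viability at or under a set limit in both replicates, limit being median viability minus 3 SD (cut at about 48% in these data, passing the limit was not always enough); inconclusive means at or under the limit in just one replicate; inactive means at or above the limit in both replicates.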
Columns and labels:
[1] = Her2 expression decrease, cell viability multiplex – SKBR3 breast tumor cells, AlphaScreen, ATP viability, primary screen (AID 461;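 active means Her2 level under about 52% in both replicate screens, with viability over 70% of control, limit read from the data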;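 on Her2 level: lower value means less Her2 protein in the cells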;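 on viability: percent of carrier control wells set as 100% viability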); details: SKBR3 Her2 protein level, 18-24 h, measured here: SKBR3 viability, ATP luminescence, at 10 µM
[2] = molecular target: Receptor tyrosine-protein kinase erbB-2 (Homo sapiens) (UniProt P04626); experiment: as above; details: 18-24 h, at 10 µM, stronger effect = lower value
[3] = reduced viability of SK-BR-3 breast cancer cells – cell-based, 24 h, human, pilot screen (AID 572;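 active means viability at or below 10% of carrier control in both of two separate runs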;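 further: compound exposure lasted between 18 and 24 h rather than exactly 24 h; 100% = carrier-treated control wells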); details: SK-BR-3 viability, CellTiter-Glo luminescence, at 10 µM, stronger effect = lower value
[4] = HUVEC growth inhibition – cell-based, human, primary screen (AID 575;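 active means viability at or below 30% in both replicate assays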;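 further: 100% = median of untreated cell wells with 0.1% DMSO on each plate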); details: HUVEC proliferation, CellTiter-Glo luminescence, 72 h; at 10 µM; stronger effect = lower value
[5] = H69AR cell proliferation blockers – human, duplicate replicates, primary screen (AID 580); details: H69AR lung tumor cells viability, ATP luminescence, 72 h; at 10 µM; stronger effect = lower value;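 further: 100% = mean luminescence of untreated wells and 0% = no signal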
[6] = MRP1 drug-resistance reversers in H69AR cells – cell-based, doxorubicin co-treatment, pilot screen (AID 601;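 active means viability loss from added drug above about 55%, and viability with drug at most 40%, in both replicates, limit read from the data, passing the limit was not always enough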); details: CellTiter-Glo, 72 h, at 10 µM; for differential viability (reversal): stronger effect = higher value
[7] = yeast transport mutant growth inhibition pilot in 384-well plates, post-Golgi transport modulator project (AID 636; in the data active means inhibition above about 31%); details: absorbance 615 nm, about 18 h, stronger effect = higher value
[8] = growth suppression of yeast trafficking mutant, preliminary HTS, modulators of trafficking downstream of Golgi apparatus project, 1536-format plate, OD 615 nm (AID 637; in the data active means inhibition above about 30%); details: yeast transport mutant growth, absorbance 615 nm, 18 h; stronger effect = higher value
[9] = S. cerevisiae growth inhibition in permissive medium (OD615), pilot counter-assay for S. cerevisiae lifespan shortening project, permissive growth control (AID 705;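 active means growth inhibition above 25% in both replicates, a cutoff set 3 SD above the mean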); details: OD615, 24 h, at 10 µM, stronger effect = higher value
[10] = S. cerevisiae growth inhibition in restrictive medium, OD615, pilot screen, restrictive growth control, yeast lifespan reduction project (AID 706;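 active means growth inhibition above a set limit, 3 SD over mean compound inhibition, in both replicates, cut at about 43% in these data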;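 further: modified DeaD lifespan yeast strain shifted to restrictive glucose medium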); details: OD615, 48 h, at 10 µM, stronger effect = higher value
[11] = doxorubicin toxicity protection in MRP-1 cells – H69AR cells, CellTiter-Glo, duplicate, MRP-1 activator project, pilot screen (AID 807;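 active means viability increase at or above a cutoff of the median across tested compounds plus 3 SD, cut at about 8.5% in these data, passing the limit was not always enough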;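 further: compound pretreatment 18-22 h then 72 h combined with doxorubicin; 0% = doxorubicin alone and 100% = vehicle without doxorubicin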); details: H69AR viability with doxorubicin, CellTiter-Glo luminescence; at 10 µM; stronger effect = higher value
[12] = viability of HCT116 without oncogenic beta-catenin – human colon tumor cells, pilot screen (AID 823;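 active means cell viability at or below a set limit in both duplicate runs, the limit being the all-compound median minus 4 SD, cut at about 23% in these data, passing the limit was not always enough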;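 further: 0% = wells killed by 20 µM Hyamine and 100% = untreated DMSO cell wells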); details: HCT116 beta-catenin knockout viability, CellTiter-Glo, 60 h; at 10 µM; stronger effect = lower value
[13] = viability of PTEN-null HCT116 cells – cell-based, HCT116 clonal line, CellTiter-Glo, pilot screen (AID 824;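 active means viability at or below 27.92% in each of two runs, the all-compound median minus 4 SD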;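 further: 0% = 20 µM Hyamine control and 100% = vehicle cell control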); details: HCT116 PTEN-deleted viability, 60 h, at 10 µM, stronger effect = lower value
[14] = RAM pathway blockade in budding yeast – dse1pr::URA3 reporter, 5-FOA selection, pilot screen (AID 869;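 active means inhibition over a set limit, the all-compound mean plus 3 SD, in both replicate runs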;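 further: 0% = DMSO wells with no growth and 100% = 10 µM 1-NA-PP1 with full growth; RAM network block rescues cells from 5-FOA so hits raise OD615 growth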); details: S. cerevisiae dse1pr::URA3 5-FOA growth, OD615, 2 d; at 10 µM; stronger effect = higher value; strain carries analog-sensitive mutant Cbk1 kinase
[15] = H69AR cells + 2 uM doxorubicin, measured here: viability with 2 uM doxorubicin, stronger effect = lower value
[16] = H69AR cells, compound alone cytotoxicity

Receptor tyrosine-protein kinase erbB-2 (Homo sapiens), sequence (P04626 whole entry, looked up): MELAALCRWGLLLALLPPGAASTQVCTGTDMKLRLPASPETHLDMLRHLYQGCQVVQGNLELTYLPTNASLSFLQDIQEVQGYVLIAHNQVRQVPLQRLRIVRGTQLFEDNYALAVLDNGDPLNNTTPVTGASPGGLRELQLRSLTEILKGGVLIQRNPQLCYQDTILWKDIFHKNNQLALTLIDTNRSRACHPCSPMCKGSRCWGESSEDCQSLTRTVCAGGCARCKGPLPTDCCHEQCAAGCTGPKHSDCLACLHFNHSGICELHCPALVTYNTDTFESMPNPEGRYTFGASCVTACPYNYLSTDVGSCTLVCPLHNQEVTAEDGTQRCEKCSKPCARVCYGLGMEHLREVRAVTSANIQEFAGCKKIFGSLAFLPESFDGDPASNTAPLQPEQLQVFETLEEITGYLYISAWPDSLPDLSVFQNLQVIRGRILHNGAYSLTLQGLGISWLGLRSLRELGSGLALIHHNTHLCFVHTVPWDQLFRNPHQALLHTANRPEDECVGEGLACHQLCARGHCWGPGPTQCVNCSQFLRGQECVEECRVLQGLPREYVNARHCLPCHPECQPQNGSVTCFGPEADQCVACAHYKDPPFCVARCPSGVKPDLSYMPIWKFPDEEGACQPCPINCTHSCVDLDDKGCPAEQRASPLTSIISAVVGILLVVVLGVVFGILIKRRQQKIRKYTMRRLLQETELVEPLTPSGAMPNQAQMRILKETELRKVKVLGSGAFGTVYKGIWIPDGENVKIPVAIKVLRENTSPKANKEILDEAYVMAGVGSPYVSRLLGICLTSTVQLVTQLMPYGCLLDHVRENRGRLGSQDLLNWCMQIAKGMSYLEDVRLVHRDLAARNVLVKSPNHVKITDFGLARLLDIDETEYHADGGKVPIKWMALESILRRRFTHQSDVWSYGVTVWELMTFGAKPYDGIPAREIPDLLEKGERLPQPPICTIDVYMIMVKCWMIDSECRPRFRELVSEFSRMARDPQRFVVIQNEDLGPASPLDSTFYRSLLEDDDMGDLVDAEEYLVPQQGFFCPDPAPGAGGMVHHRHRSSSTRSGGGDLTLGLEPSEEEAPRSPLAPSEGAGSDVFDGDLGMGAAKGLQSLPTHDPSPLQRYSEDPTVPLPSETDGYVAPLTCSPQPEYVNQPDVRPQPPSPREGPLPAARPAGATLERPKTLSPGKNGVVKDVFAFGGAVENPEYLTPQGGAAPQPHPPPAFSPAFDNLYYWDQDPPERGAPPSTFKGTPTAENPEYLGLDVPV

## CC(=O)n1nc(-c2ccco2)nc1SCc1ccccc1
[1]
  viability: 77%
[2]
  Her2 level: 103% (inactive)
[3]
  viability: 77% (inactive)
[4]
  viability: 97.2% (inactive)
[5]
  viability: 98.7% (inactive)
[6]; H69AR cells + 2 uM doxorubicin
  differential viability (reversal): 14.9% (inactive)
[6]; [15]
  viability: 83.8%
[6]; [16]
  viability: 98.7%
[7]
  inhibition: 1.54% (inactive)
[8]
  inhibition: 0% (inactive)

## Cc1onc(-c2ccccc2Cl)c1C(=O)NCCn1c(C)cc2ccccc21
[1]
  viability: 79%
[2]
  Her2 level: 80.5% (inactive)
[3]
  viability: 79% (inactive)
[4]
  viability: 78.3% (inactive)
[5]
  viability: 83.3% (inactive)
[6]; H69AR cells + 2 uM doxorubicin
  differential viability (reversal): -6.36% (inactive)
[6]; [15]
  viability: 89.6%
[6]; [16]
  viability: 83.3%
[7]
  inhibition: -3.2% (inactive)
[8]
  inhibition: 1.17% (inactive)
[9]
  growth inhibition: -8.05% (inactive)
[10]
  growth inhibition: 0.31% (inactive)
[11]
  viability increase: -2.02% (inactive)
[12]
  viability: 78.8% (inactive)
[13]
  viability: 85.7% (inactive)
[14]
  inhibition: 1.56% (inactive)

## CN(C1CCCCC1)S(=O)(=O)c1ccc(S(=O)(=O)N2CCCC2)cc1
[1]
  viability: 84.5%
[2]
  Her2 level: 92% (inactive)
[3]
  viability: 84.5% (inactive)
[4]
  viability: 78.3% (inactive)
[5]
  viability: 78.5% (inactive)
[6]; H69AR cells + 2 uM doxorubicin
  differential viability (reversal): -19.2% (inactive)
[6]; [15]
  viability: 97.7%
[6]; [16]
  viability: 78.5%
[7]
  inhibition: -0.13% (inactive)
[8]
  inhibition: -4.92% (inactive)

## CCn1c(SCC(=O)Nc2ccc3c(c2)OCO3)nc2c(c1=O)SC(C)C2 (stereo not drawn)
[1]
  viability: 92.5%
[2]
  Her2 level: 102% (inactive)
[3]
  viability: 92.5% (inactive)
[4]
  viability: 81% (inactive)
[5]
  viability: 84.7% (inactive)
[6]; H69AR cells + 2 uM doxorubicin
  differential viability (reversal): 1.51% (inactive)
[6]; [15]
  viability: 83.2%
[6]; [16]
  viability: 84.7%
[7]
  inhibition: -4.67% (inactive)
[8]
  inhibition: -2% (inactive)
[9]
  growth inhibition: -7.09% (inactive)
[10]
  growth inhibition: -23.1% (inactive)
[11]
  viability increase: -2.42% (inactive)
[12]
  viability: 99.9% (inactive)
[13]
  viability: 96.8% (inactive)
[14]
  inhibition: 1.63% (inactive)

## COc1cccc(NC(=O)CSc2nnnn2C(C)C)c1
[1]
  viability: 118%
[2]
  Her2 level: 86.5% (inactive)
[3]
  viability: 118% (inactive)
[4]
  viability: 97.9% (inactive)
[5]
  viability: 103% (inactive)
[6]; H69AR cells + 2 uM doxorubicin
  differential viability (reversal): 13.7% (inactive)
[6]; [15]
  viability: 89.7%
[6]; [16]
  viability: 103%
[7]
  inhibition: -3.65% (inactive)
[8]
  inhibition: 0.79% (inactive)

## CCOC(=O)C1CCN(Cc2ccc(C(=O)OC)cc2)CC1
[1]
  viability: 93.5%
[2]
  Her2 level: 106% (inactive)
[3]
  viability: 93.5% (inactive)
[4]
  viability: 87% (inactive)
[5]
  viability: 87.4% (inactive)
[6]; H69AR cells + 2 uM doxorubicin
  differential viability (reversal): 4.25% (inactive)
[6]; [15]
  viability: 83.2%
[6]; [16]
  viability: 87.4%
[7]
  inhibition: -4.08% (inactive)
[8]
  inhibition: -1.8% (inactive)

## CC1(C)CC(=O)CC(C)(C)N1OC(=O)c1ccccn1
[1]
  viability: 106%
[2]
  Her2 level: 94% (inactive)
[3]
  viability: 106% (inactive)
[4]
  viability: 94% (inactive)
[5]
  viability: 102% (inactive)
[6]; H69AR cells + 2 uM doxorubicin
  differential viability (reversal): 8.9% (inactive)
[6]; [15]
  viability: 93.6%
[6]; [16]
  viability: 102%
[7]
  inhibition: -2.3% (inactive)
[8]
  inhibition: 5.74% (inactive)

## O=C1c2ccccc2-c2nc3ncnn3c(-c3ccccc3)c21
[1]
  viability: 93.5%
[2]
  Her2 level: 105% (inactive)
[3]
  viability: 93.5% (inactive)
[4]
  viability: 103% (inactive)
[5]
  viability: 102% (inactive)
[6]; H69AR cells + 2 uM doxorubicin
  differential viability (reversal): 8.68% (inactive)
[6]; [15]
  viability: 93.2%
[6]; [16]
  viability: 102%
[7]
  inhibition: 1.97% (inactive)
[8]
  inhibition: -3.45% (inactive)

## CCOC(=O)n1c(SCC(=O)N(CC)CC)nc2ccccc21
[1]
  viability: 118%
[2]
  Her2 level: 97.5% (inactive)
[3]
  viability: 118% (inactive)
[4]
  viability: 105% (inactive)
[5]
  viability: 101% (inactive)
[6]; H69AR cells + 2 uM doxorubicin
  differential viability (reversal): 15.7% (inactive)
[6]; [15]
  viability: 85.7%
[6]; [16]
  viability: 101%
[7]
  inhibition: -3.51% (inactive)
[8]
  inhibition: 1.11% (inactive)

## Cn1c(=O)c2c(nc(NCC3CCCO3)n2C)n(C)c1=O (stereo not drawn)
[1]
  viability: 102%
[2]
  Her2 level: 104% (inactive)
[3]
  viability: 102% (inactive)
[4]
  viability: 105% (inactive)
[5]
  viability: 103% (inactive)
[6]; H69AR cells + 2 uM doxorubicin
  differential viability (reversal): 7.24% (inactive)
[6]; [15]
  viability: 95.5%
[6]; [16]
  viability: 103%
[7]
  inhibition: -1.33% (inactive)
[8]
  inhibition: -3.11% (inactive)

## CCOc1ccc(NC(=O)CN2CCN(CC(=O)c3ccc(OCC)cc3)CC2)cc1
[1]
  viability: 95%
[2]
  Her2 level: 89% (inactive)
[3]
  viability: 95% (inactive)
[4]
  viability: 77.8% (inactive)
[5]
  viability: 89.3% (inactive)
[6]; H69AR cells + 2 uM doxorubicin
  differential viability (reversal): 1.23% (inactive)
[6]; [15]
  viability: 88.1%
[6]; [16]
  viability: 89.3%
[7]
  inhibition: -4.87% (inactive)
[8]
  inhibition: -2.83% (inactive)

## CCOC(=O)C1=C(C)NC(=O)C(C#N)C1c1ccco1 (stereo not drawn)
[1]
  viability: 104%
[2]
  Her2 level: 85% (inactive)
[3]
  viability: 104% (inactive)
[4]
  viability: 92.6% (inactive)
[5]
  viability: 90% (inactive)
[6]; H69AR cells + 2 uM doxorubicin
  differential viability (reversal): -0.555% (inactive)
[6]; [15]
  viability: 90.6%
[6]; [16]
  viability: 90%
[7]
  inhibition: -4.8% (inactive)
[8]
  inhibition: -1.31% (inactive)

## CCOc1ccccc1N1C(=O)c2ccc(C(=O)Nc3cccnc3)cc2C1=O
[1]
  viability: 94.5%
[2]
  Her2 level: 94% (inactive)
[3]
  viability: 94.5% (inactive)
[4]
  viability: 88.2% (inactive)
[5]
  viability: 102% (inactive)
[6]; H69AR cells + 2 uM doxorubicin
  differential viability (reversal): 2.08% (inactive)
[6]; [15]
  viability: 100%
[6]; [16]
  viability: 102%
[7]
  inhibition: -1.6% (inactive)
[8]
  inhibition: -2.13% (inactive)
[9]
  growth inhibition: -15.8% (inactive)
[10]
  growth inhibition: -21.7% (inactive)
[11]
  viability increase: 0.54% (inactive)
[12]
  viability: 107% (inactive)
[13]
  viability: 98.7% (inactive)
[14]
  inhibition: 3.15% (inactive)

## CS(=O)(=O)N1CCc2cc(C(=O)N3CCCCC3)ccc21
[1]
  viability: 89.5%
[2]
  Her2 level: 89% (inactive)
[3]
  viability: 89.5% (inactive)
[4]
  viability: 99.8% (inactive)
[5]
  viability: 96.6% (inactive)
[6]; H69AR cells + 2 uM doxorubicin
  differential viability (reversal): 8.06% (inactive)
[6]; [15]
  viability: 88.5%
[6]; [16]
  viability: 96.6%
[7]
  inhibition: -3.42% (inactive)
[8]
  inhibition: 1.75% (inactive)

Reference: PubChem BioAssay
